According to PubChem BioAssay (NCATS):
Results filed as inconclusive are left out. Activity calls are given as the source filed them. The call rests on the fitted dose curve; in most records, active means well fitted curve in either direction with a large enough effect (not every such curve was filed as active); inconclusive means small, poorly fitted or top-dose-only effect, or another doubt; inactive means flat fitted curve, though single readings scatter.

Experiment: NFAT Signaling Pathway (AID 444);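 further: carbachol stimulus at about its EC50 of 1 µM final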
Details: Jurkat NFAT-bla M1, carbachol, beta-lactamase ratio, 5 h; at 17.2 µM (top of the series) unless noted
Summary of the method: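 Read-out: CCF4 FRET ratio (460 nm/530 nm) after 1 h RT dye loading, used for %activity and AC50 from titration series. Cells: Jurkat NFAT-β-lactamase/M1 line, treated with compound plus 1 uM carbachol for 5 h, 37 °C.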
On the % scale 0 is the no-effect control and ±100 the full control effect.

Activity change, negative = inhibition, inactive:
COCc1[nH]nc2c1C(c1cccc(OC)c1)C(C#N)=C(N)O2 (stereo not given) -19.7%, O=C(Nc1cccnc1)c1cccnc1 -7.91%, CCN(CC)CCN1C(=O)C(=O)/C(=C(/O)c2ccc(F)cc2)C1c1cccnc1 (stereo not given) 3.02%, COc1ccc(OC)c(C2C(C#N)=C(N)Oc3cc(C)n(Cc4ccccn4)c(=O)c32)c1 (stereo not given) -20.4%, Cc1cc(C)n(C(=O)CSc2nc3ccccc3o2)n1 -4.76%, Cc1nn(C)cc1/C=N/O -0.64%, COC(=O)/C=c1/s/c(=C(/C#N)C(=O)N2CCOCC2)n(-c2ccccc2)c1=O -4.89%, O=C(CC1SC2=NCCN2C1=O)Nc1ccccc1 (stereo not given) 19%, Cc1c(/C(O)=C2/C(=O)C(=O)N(CCN3CCOCC3)C2c2cccnc2)cnn1-c1ccccc1 (stereo not given) -1.03%, CCOC(=O)c1cc(CC)sc1NC(=O)C1CC1 12.8%, O=c1[nH]c(CN(CCO)CCO)nc2c1C1(CCCCC1)Cc1ccccc1-2 6.88%, CCCC(=O)Nc1sc2c(c1C#N)CCCC2 -0.791%, CSc1nc2sc3c(c2c2nnnn12)CC(C)(C)OC3 -19.6%, CC(=N\O)/C(CN(C)C)=N/O 13%, O=C(C1=C(O)C(=O)N(CCCN2CCOCC2)C1c1ccccn1)c1cccs1 (stereo not given) -1.18%, CNC(=O)c1ncnnc1N(C)C(=O)NCc1ccccc1 4.03%, CCOC(=O)CNC(=O)CNC(=O)c1ccc(OCC(C)C)cc1 8.09%, CC(C)Cn1cnc2c(c1=O)c1nc3ccccc3nc1n2Cc1ccc2c(c1)OCO2 8.7%, Cc1cccc(C)c1NC(=O)CSCC(=O)c1ccc(O)c(O)c1 22.8%, CCOC(=O)C1CCN(C(C)=C2C(=O)c3ccccc3C2=O)CC1 4.7%, N#CC12CCCCC1CC1CCCCC1(C#N)N2Cc1ccccn1 (stereo not given) -14.8%, Cc1nc2sc(C)c(C)c2c(=O)o1 4.96%, c1coc(-c2nnc3sc(-c4cccs4)nn23)c1 -8.1%, O=C(OCCN1CCOCC1)c1ccc2c(c1)OCCO2 19.9%, CCSc1nnc(N(CCC(=O)O)CCC(=O)O)s1 5.3%, O=C(NC1CCS(=O)(=O)C1)N1CCCCC1 (stereo not given) -4.07%, CCCCCOC(=O)Cc1c(C)nc(-c2ccccc2)[nH]c1=O 8.16%, CCN(CC)c1nc(N2CCOCC2)c(C#N)c2c1CN(C)CC2 12.3%, O=C1OC(Nc2ccc(Br)cn2)c2ccccc21 (stereo not given) 16.3%, COc1cccc(Cn2c(OCC3CCCO3)nc3c2c(=O)n(C)c(=O)n3C)c1 (stereo not given) -8.17%, CCOC(=O)c1[nH]c2ccc(C)cc2c1N -1.75%, O=c1[nH]nc2n1CCCCC2 9.36%, Cc1cccc(N2C(=O)CC(N3CCN(Cc4ccc(Cl)cc4)CC3)C2=O)c1 (stereo not given) 6.12%, O=C(O)CN(c1ccccc1)C1SC(=O)NC1=O (stereo not given) 20.4%, CCOC(=O)c1[nH]c2ccc(C)cc2c1N=CN(CC)CC -21.2%, CCOC(=O)C(C)Oc1nc(Oc2ccccc2)nc(N(C)C)n1 (stereo not given) 11%, Cn1ncc2nc[nH]c(=O)c21 -1.7%, N#Cc1c(N)nc(SCC(=O)NCCc2ccccc2)c(C#N)c1-c1cccs1 15.3%, Cn1c(NCc2ccccc2)nc2c1c(=O)n(Cc1ccccc1)c(=O)n2C -0.651%, CC(NC(=O)Nc1ncccn1)(C(F)(F)F)C(F)(F)F 1.67%

Experiment: Stat Signaling Pathway (AID 446);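 further: ME-180 cervical cancer cells given 40 pM IL-6 alongside compound; SIE-controlled beta-lactamase reporter measured as 460/530 nm FRET emission ratio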
Details: ME-180 (cervical carcinoma) SIE beta-lactamase reporter, IL-6 stimulated, 5 h; at 17.2 µM (top of the series) unless noted
Summary of the method: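 Normalization used AC90 stimulation (300 pM IL-6) and AC90 inhibition (125 nM pan-JAK inhibitor at 40 pM IL-6). The underlying signal is SIE-driven beta-lactamase in ME-180 cells after 5 h IL-6 exposure with compound.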

activity, negative = inhibition, inactive:
COCc1[nH]nc2c1C(c1cccc(OC)c1)C(C#N)=C(N)O2 (stereo not given) -11%, O=C(Nc1cccnc1)c1cccnc1 4.68%, CCN(CC)CCN1C(=O)C(=O)/C(=C(/O)c2ccc(F)cc2)C1c1cccnc1 (stereo not given) -0.766%, COc1ccc(OC)c(C2C(C#N)=C(N)Oc3cc(C)n(Cc4ccccn4)c(=O)c32)c1 (stereo not given) -2.84%, Cc1cc(C)n(C(=O)CSc2nc3ccccc3o2)n1 2.26%, Cc1nn(C)cc1/C=N/O 4.83%, COC(=O)/C=c1/s/c(=C(/C#N)C(=O)N2CCOCC2)n(-c2ccccc2)c1=O -9.79%, O=C(CC1SC2=NCCN2C1=O)Nc1ccccc1 (stereo not given) -5.25%, Cc1c(/C(O)=C2/C(=O)C(=O)N(CCN3CCOCC3)C2c2cccnc2)cnn1-c1ccccc1 (stereo not given) -0.626%, CCOC(=O)c1cc(CC)sc1NC(=O)C1CC1 -13.8%, O=c1[nH]c(CN(CCO)CCO)nc2c1C1(CCCCC1)Cc1ccccc1-2 -8.23%, CCCC(=O)Nc1sc2c(c1C#N)CCCC2 8.33%, CSc1nc2sc3c(c2c2nnnn12)CC(C)(C)OC3 15.4%, CC(=N\O)/C(CN(C)C)=N/O 12%, O=C(C1=C(O)C(=O)N(CCCN2CCOCC2)C1c1ccccn1)c1cccs1 (stereo not given) -0.582%, CNC(=O)c1ncnnc1N(C)C(=O)NCc1ccccc1 0.797%, CCOC(=O)CNC(=O)CNC(=O)c1ccc(OCC(C)C)cc1 -1.49%, CC(C)Cn1cnc2c(c1=O)c1nc3ccccc3nc1n2Cc1ccc2c(c1)OCO2 -6.69%, Cc1cccc(C)c1NC(=O)CSCC(=O)c1ccc(O)c(O)c1 -19.4%, CCOC(=O)C1CCN(C(C)=C2C(=O)c3ccccc3C2=O)CC1 1.52%, N#CC12CCCCC1CC1CCCCC1(C#N)N2Cc1ccccn1 (stereo not given) 19.1%, Cc1nc2sc(C)c(C)c2c(=O)o1 -1.71%, c1coc(-c2nnc3sc(-c4cccs4)nn23)c1 -3.51%, O=C(OCCN1CCOCC1)c1ccc2c(c1)OCCO2 6.54%, CCSc1nnc(N(CCC(=O)O)CCC(=O)O)s1 -4.16%, O=C(NC1CCS(=O)(=O)C1)N1CCCCC1 (stereo not given) 9%, CCCCCOC(=O)Cc1c(C)nc(-c2ccccc2)[nH]c1=O 4.57%, CCN(CC)c1nc(N2CCOCC2)c(C#N)c2c1CN(C)CC2 9.24%, O=C1OC(Nc2ccc(Br)cn2)c2ccccc21 (stereo not given) 3.14%, COc1cccc(Cn2c(OCC3CCCO3)nc3c2c(=O)n(C)c(=O)n3C)c1 (stereo not given) -4.79%, CCOC(=O)c1[nH]c2ccc(C)cc2c1N -1.27%, O=c1[nH]nc2n1CCCCC2 7.42%, Cc1cccc(N2C(=O)CC(N3CCN(Cc4ccc(Cl)cc4)CC3)C2=O)c1 (stereo not given) 1.94%, O=C(O)CN(c1ccccc1)C1SC(=O)NC1=O (stereo not given) 10.5%, CCOC(=O)c1[nH]c2ccc(C)cc2c1N=CN(CC)CC 10.4%, CCOC(=O)C(C)Oc1nc(Oc2ccccc2)nc(N(C)C)n1 (stereo not given) 2.57%, Cn1ncc2nc[nH]c(=O)c21 7.35%, N#Cc1c(N)nc(SCC(=O)NCCc2ccccc2)c(C#N)c1-c1cccs1 5.35%, Cn1c(NCc2ccccc2)nc2c1c(=O)n(Cc1ccccc1)c(=O)n2C -21.1%, CC(NC(=O)Nc1ncccn1)(C(F)(F)F)C(F)(F)F -5.56%
